Assay outcomes as filed in PubChem BioAssay.
The list is not random: actives were taken first. Their share in the collection is about 4.7%.
SUMO HTRF inh – blocks human SUMOylation mediated by UBC9. HTRF SUMOylation assay, SAE1/SAE2 + UBC9, in vitro. hit rate 0.36% among 290,000. inhibition, % at 35 µM. P63279. AID 2006; in the data active = inhibition above about 50%, passing the limit was not always enough; inconclusive = no clear call, values can overlap the other calls
ALR inh – inhibitors of human sulfhydryl oxidase ALR. purified ALR, DTT oxidation, H2O2 HRP-luminol luminescence. inhibition, % (no concentration beside the values). hit rate 3.8% among 290,000. P55789;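 active = mean replicate inhibition above about 79%, with every replicate also reaching it, limit read from the data; inconclusive = only one of the two criteria met; inactive = mean below limit and not every replicate reaching it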
Target sequence (P55789 whole entry, looked up): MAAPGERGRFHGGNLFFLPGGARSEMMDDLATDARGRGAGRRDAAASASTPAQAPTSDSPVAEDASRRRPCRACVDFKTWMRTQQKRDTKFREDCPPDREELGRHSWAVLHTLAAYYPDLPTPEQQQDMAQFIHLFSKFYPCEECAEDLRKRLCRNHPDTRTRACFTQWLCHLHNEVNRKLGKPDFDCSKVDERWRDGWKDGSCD
PABP FP inh – PABP-poly(A) binding inhibition | inhibition, % at 35 µM | hit rate 1% among 290,000 | P11940 | AID 2014 | PABP-poly(A) RNA binding, fluorescence polarization;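 also: calls also rest on retests at 20 µM and on dose response follow-up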
MLLE-PAM2 inh – blocks PAM2 peptide binding to the PABP1 MLLE domain. P11940. GST-MLLE / FITC-PAM2 fluorescence polarization. inhibition, % at 20 µM. hit rate 0.36% among 360,000. AID 588489; in the data active = inhibition above about 35%, passing the limit was not always enough;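 also: plate controls were DMSO wells with GST-MLLE for no effect and wells lacking GST-MLLE protein for full effect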
eIF4H FP inh – inhibitors of RNA binding by human eIF4H; Q15056; eIF4H fluorescence polarization binding assay; inhibition, % at 35 µM; hit rate 0.94% among 290,000; AID 2012;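 also: calls also rest on retests at 20 µM and on dose response follow-up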
Efflux pump mplx – inhibitors of Candida antifungal efflux pumps expressed in yeast; S. cerevisiae Candida pump triplex, Nile Red efflux; inhibition, % at 10 µM; hit rate 0.44% among 330,000; AID 485275;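 active = plate passing quality check with inhibition over a set limit, or well fluorescence over plate mean plus 4 SD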;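 also: Nile Red retained in pooled yeast measured as flow cytometry median fluorescence; 0% = buffer negative control and 100% = Enniatin B positive control; higher means more Nile Red kept so more efflux inhibition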
* marks the source's active call; other numbers are inactive results; ? = inconclusive; / = no result given; + = active, no number. Unless noted, no rule for the calls is given here.

SMILES	SUMO HTRF inh	ALR inh	PABP FP inh	MLLE-PAM2 inh	eIF4H FP inh	Efflux pump mplx
CCN(CC)S(=O)(=O)c1ccc(/C=C/C(=O)OCC(=O)NCc2ccco2)cc1	/	/	/	6	/	0
CC(=O)N1CCC2(CC1)C/C(=N\NC(=S)Nc1ccccc1C)c1cc(O)ccc1O2	-7	3	86	36	8.5*	0
COc1ccc(-n2nnc3c(=O)n(CC(=O)Nc4cc(C)on4)cnc32)cc1OC	18	-3	4	4	3	0
N#C/C(=C\c1ccc(N2CCCCC2)o1)C(N)=O	-3	90*	?	-144	?	0
CCN(CCCNC(=O)COc1cc(=O)n(C)c2ccccc12)c1ccccc1	-18	98*	8	-4	10	0
Cc1nccc(-c2sc(-c3cccs3)nc2C)n1	26	85*	2	5	2	0
CCOC(=O)N1CCN(C(=O)CS(=O)Cc2nc(-c3cccc(C)c3)oc2C)CC1 (stereo not given)	25	99*	7	13	1	0
CCN(CC)c1ncnc2c1ncn2[C@H]1CN(Cc2ccc(-c3ccccc3)cc2)C[C@@H](CO)O1	/	/	/	-10	/	/
COCCNC(=S)N/N=C/c1ccc(N2CCOCC2)cc1	27	99*	8	1	10	0
CN(C)c1ccc(N=Nc2ccccc2C(=O)OCC(=O)NC2CCCC2)cc1	-17	97*	-4	-20	-8	0
O=C(O)c1ccc2c(c1)C(=O)N(c1cccc(-c3nc4ccccc4s3)c1)C2=O	70*	-3	11	6	0	0
C=CCc1cccc(/C=N/c2ncccc2O)c1O	26	/	71*	1	70*	0
C=C(C)C1CC=C(C)/C(=N\NC(=O)CNc2cccc3ccccc23)C1 (stereo not given)	45	-19	-12	11	0	0
Cc1cc(NS(=O)(=O)c2ccc(NC(=O)c3oc4ccccc4c3C)cc2)no1	26	98*	6	4	-18	0
O=C(Oc1ccccc1N1C(=O)C2CCCCC2C1=O)c1ccc(Cl)cc1 (stereo not given)	12	-5	-8	4	1	0
CC(=O)N(C)c1cccc(-c2ccc3nnc(C)n3n2)c1	3	/	4	7	-6	0
COc1ccccc1N/N=C/c1c(CO)cnc(C)c1O	1	100*	-3	-10	12	0
O=C(O)Cn1c(SCc2ccccc2)nc2ccccc21	13	-7	6	0	-7	0
Cc1ccc(CN(C)CCc2ccccn2)cc1	9	96*	12	7	18	0
CN(CC(=O)NC(=O)NC1CCCCC1)CC(=O)Nc1ccc(OC(F)(F)F)cc1	/	-19	/	10	/	0
CCN(CC)C(=O)c1sc2nc(-c3ccncc3)[nH]c(=O)c2c1C	52*	-1	1	13	-3	0
COc1cc(/C=N/NC(=O)CCN2CCN(Cc3ccccc3)CC2)cc(OC)c1OC	7	/	28	2	-7	0
CCOc1ccc(CC(C(N)=O)C(N)=O)cc1	19	-5	-12	-6	4	0
O=C(CSc1ncnc2c1oc1ccccc12)Nc1nc2ccccc2s1	-5	96*	1	-7	0	0
N#Cc1ccc(/C=N/NC(=S)Nc2ccc(S(=O)(=O)N3CCOCC3)cc2)cc1	16	1	5	27	10	0
SMILES	SUMO HTRF inh	ALR inh	PABP FP inh	MLLE-PAM2 inh	eIF4H FP inh	Efflux pump mplx
CCN1CCN(C(=O)c2nn(C)c3c2CS(=O)(=O)c2ccccc2-3)CC1	4	-7	8	-3	3	0
Cc1cc(O)ccc1N=Cc1c(C(F)(F)F)[nH][nH]c1=O	14	99*	27	-14	38	0
O=C(O)c1ccc(NC(=O)C(c2ccccc2)c2ccccc2)cc1	-2	-7	10	6	2	0
Cn1c(SCc2ccc([N+](=O)[O-])cc2)nc2c(c1=O)SCC2	2	99*	105*	18	+	0
CC(Sc1nc2ccccc2s1)C(=O)N1CCOCC1 (stereo not given)	5	99*	13	14	-2	0
Cc1ccc(-n2c(Cc3cccs3)nnc2SCC(=O)Nc2ccc(S(N)(=O)=O)cc2)cc1	-9	2	-2	-75	-9	0
CCn1c(SCC(=O)c2ccccc2)nnc1-c1cccnc1	20	91*	-7	-2	3	0
Cc1cccc(NC(=O)CSc2nccn2Cc2ccco2)c1	-8	?	7	-7	16	0
O=C(CSCC(=O)Nc1nc(-c2ccc3c(c2)OCO3)cs1)Nc1nccs1	3	99*	4	5	-1	0
C[C@H](CO)N1C[C@H](C)[C@@H](CN(C)S(=O)(=O)c2ccc(Oc3ccccc3)nc2)OCc2cn(nn2)CCCC1=O	/	/	/	-1	/	/
COCCNC(=O)c1cccc(OC2CCN(C(C)COc3ccccc3)CC2)c1 (stereo not given)	0	-5	3	9	-7	0
O=C(c1ccc(-c2ccccc2)cc1)C1CCCN(Cc2ccncc2)C1 (stereo not given)	4	8	19	2	4	0
CC1(C(=O)NS(=O)(=O)c2cccs2)CCN1C(=O)c1ccco1 (stereo not given)	/	/	/	-7	/	/
O=C(c1ccc([N+](=O)[O-])cc1)N1CCN(c2cccc3[nH]ccc23)CC1	11	99*	4	12	-11	0
COc1ccc(C(=O)NC(=S)NNC(=O)c2ccco2)cc1	-30	100*	3	-15	12	0
O=C(NCc1ccco1)C1CCN(S(=O)(=O)c2cccc3cccnc23)CC1	11	8	-1	-1	2	0
Cc1cc(NC(=O)CC#N)n(-c2ccccc2)n1	9	0	11	8	78*	0
COC(=O)c1ccc(C(=O)OC)c(NC(=S)N2CCC(C(N)=O)CC2)c1	19	/	0	7	7	0
O=C(O)c1ccc(/C=C2\SC(=S)N(NC(=O)c3ccccc3)C2=O)cc1	4	19	20	17	1	0
COc1ccc(NC(=O)CSc2nnnn2C)cc1S(=O)(=O)N1CCCCC1	/	/	/	-8	/	0
CCc1ccc(-c2nc(CSCC(=O)N3CCN(c4ncccn4)CC3)c(C)o2)cc1	10	97*	-8	6	-5	0
COc1ccc(-c2oc3ccccc3c2C(=O)OCc2ccccc2)cc1	3	0	-2	-5	-5	0
CC1(C)N=C(SCC(=O)Nc2ccccc2)C(c2ccc(Cl)cc2)=N1	-8	/	4	44*	-4	0
O=C(C1=C(O)/C(=C/c2ccc(O)cc2)CCC1)C(F)(F)F	-11	99*	10	6	-1	0
